According to PubChem BioAssay (NCI):
Several values for one entry are separate records, joined by “and”; a condition that tells them apart may be missing. Equal values may be shown once. The panel holds about 83,000 compounds, 20% with a hit somewhere; the sample as a whole holds those more often.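 The test compound was applied at a single concentration to cells in 96-well plates for 48 hours, and percent growth was recorded.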 Some compounds were tested as several samples or in several runs, with calls that do not always agree. Activity calls are given as the source filed them. The calls were made as follows: active = growth percent below 10; inactive = the rest.

Assays:
Test in all cases: NCI-60 one-dose screen, 48 h (100 = growth as untreated, 0 = no growth, -100 = all killed)
Conditions in all cases: 10 µM unless noted
HCT-15 colon = system: HCT-15 colon
HT29 colon = system: HT29 colon
SNB-75 CNS = system: SNB-75 CNS
SNB-19 CNS = system: SNB-19 CNS
U251 CNS = system: U251 CNS
PC-3 prostate = system: PC-3 prostate
SK-MEL-5 melanoma = system: SK-MEL-5 melanoma
UACC-62 melanoma = system: UACC-62 melanoma
LOX IMVI melanoma = system: LOX IMVI melanoma
SK-MEL-28 melanoma = system: SK-MEL-28 melanoma

SMILES | growth (HCT-15 colon) | growth (HT29 colon) | growth (SNB-75 CNS) | growth (SNB-19 CNS) | growth (U251 CNS) | growth (PC-3 prostate) | growth (SK-MEL-5 melanoma) | growth (UACC-62 melanoma) | growth (LOX IMVI melanoma) | growth (SK-MEL-28 melanoma)
CN(C)c1ccc(/C=C\C(=O)c2ccccc2)cc1 | 83.3% (inactive) and 66.5% (inactive) and 72% (inactive) | 53.6% (inactive) and 58.5% (inactive) and 57.6% (inactive) | 70.1% (inactive) and 100% (inactive) and 93.4% (inactive) | 98.7% (inactive) and 92.3% (inactive) and 61.6% (inactive) | 82.2% (inactive) and 80.6% (inactive) | 88.3% (inactive) and 94.4% (inactive) and 76% (inactive) | 95.2% (inactive) and 89.4% (inactive) and 89.1% (inactive) | 88.4% (inactive) and 91.1% (inactive) and 84.9% (inactive) | 84.5% (inactive) and 75.6% (inactive) and 77.4% (inactive) | 93% (inactive) and 103% (inactive) and 89.8% (inactive)
O=C(O)CCCl | – | 108% (inactive) | 97.9% (inactive) | 104% (inactive) | 101% (inactive) | 96.8% (inactive) | 99.2% (inactive) | 110% (inactive) | 104% (inactive) | 105% (inactive)
CN1CNC(=O)NC1 | 109% (inactive) and 101% (inactive) | 101% (inactive) | 94.8% (inactive) and 110% (inactive) | 109% (inactive) and 103% (inactive) | 118% (inactive) and 87.5% (inactive) | 94% (inactive) and 87.2% (inactive) | 113% (inactive) and 95.9% (inactive) | 111% (inactive) and 107% (inactive) | 99.6% (inactive) and 95.4% (inactive) | 113% (inactive) and 118% (inactive)
OC1COC(OCc2ccccc2)C(O)C1O (stereo not drawn) | 98% (inactive) | 111% (inactive) | 90.5% (inactive) | – | 95.4% (inactive) | 105% (inactive) | 101% (inactive) | 106% (inactive) | 94% (inactive) | 104% (inactive)
O=C1CSC2=NCCN12 | 107% (inactive) and 97.2% (inactive) | 96.4% (inactive) and 91.5% (inactive) | 87.5% (inactive) and 83.3% (inactive) | 101% (inactive) and 112% (inactive) | 88.7% (inactive) and 91.1% (inactive) | 102% (inactive) and 121% (inactive) | 88.9% (inactive) and 86.1% (inactive) | 87.1% (inactive) | 94% (inactive) and 90.1% (inactive) | 78.5% (inactive) and 85.8% (inactive)
O=C(Cc1ccccc1)c1ccc(O)c(Cl)c1 | 13.9% (inactive) | 30.2% (inactive) | 72.7% (inactive) | 74.8% (inactive) | 73% (inactive) | 53.2% (inactive) | 27.5% (inactive) | 26.8% (inactive) | 15.2% (inactive) | 49.4% (inactive)
O=C1NC(N/N=C\C(O)C(O)C(O)CO)=N/C1=C/c1ccc(Cl)cc1 (stereo not drawn) | – | – | – | – | – | – | – | 3.82% [100 µM] (active) and -100% [100 µM] (active) and 32.5% [100 µM] (inactive) | – | –
Cn1cnc([N+](=O)[O-])c1Sc1ncn[nH]1 | 107% (inactive) | 104% (inactive) | 85.6% (inactive) | 111% (inactive) | 108% (inactive) | – | 104% (inactive) | 108% (inactive) | 93.1% (inactive) | 104% (inactive)
CC(=O)OCC1OC(OC(C)=O)C(OC(C)=O)C(OC(C)=O)C1OC(C)=O (stereo not drawn) | 98.2% (inactive) and 104% (inactive) | 110% (inactive) and 115% (inactive) | 67.1% (inactive) and 98.6% (inactive) | 102% (inactive) and 106% (inactive) | 95.6% (inactive) and 96% (inactive) | 105% (inactive) and 104% (inactive) | 102% (inactive) and 100% (inactive) | 109% (inactive) and 99.9% (inactive) | 96.9% (inactive) and 97.3% (inactive) | 103% (inactive) and 109% (inactive)
CCOC(=O)c1c(C)cc(=O)oc1C | 102% (inactive) | 103% (inactive) | 94% (inactive) | 96.2% (inactive) | 98.3% (inactive) | 92% (inactive) | 106% (inactive) | 95.3% (inactive) | 105% (inactive) | 115% (inactive)
COc1cc(C(O)C2C(=O)OCC2C2(c3ccc4c(c3)OCO4)SCCCS2)cc(OC)c1OC (stereo not drawn) | 96.6% (inactive) | 102% (inactive) | – | 96.4% (inactive) | 100% (inactive) | 84.1% (inactive) | 99.1% (inactive) | 87.5% (inactive) | 92.1% (inactive) | 108% (inactive)
OCC1OC(O)C(O)C(O)C1O (stereo not drawn) | 97.2% (inactive) | 92.5% (inactive) | – | 107% (inactive) | 113% (inactive) | 92.2% (inactive) | 110% (inactive) | 117% (inactive) | 100% (inactive) | –
N#CC(C#N)N=Nc1cc(Cl)ccc1Cl | 101% (inactive) | 101% (inactive) | 74.8% (inactive) | 93.6% (inactive) | 96.6% (inactive) | 106% (inactive) | 106% (inactive) | 99.1% (inactive) | 109% (inactive) | 109% (inactive)
Nc1cc(N)c(N)cc1N | 54.2% (inactive) | 82.4% (inactive) | 56.6% (inactive) | 84.5% (inactive) | 15.6% (inactive) | 92.7% (inactive) | -92.7% (active) | -40.3% (active) | -93.8% (active) | 78.7% (inactive)
COc1ccc(Nc2ccc3ccccc3c2)cc1 | 78.2% (inactive) | 64.9% (inactive) | 64.3% (inactive) | 79.5% (inactive) | – | 71.5% (inactive) | 73.8% (inactive) | 62.1% (inactive) | 74.2% (inactive) | 89.8% (inactive)
O=c1n(CC2CO2)c(=O)n(CC2CO2)c(=O)n1CC1CO1 (stereo not drawn) | 75.9% (inactive) | 70.3% (inactive) | 66.3% (inactive) | 83.9% (inactive) | 56.2% (inactive) | 71.4% (inactive) | 86.7% (inactive) | 66% (inactive) | 54.5% (inactive) | 88.7% (inactive)
COc1ccc(N/C=C/C2=[N+](C)c3ccccc3C2(C)C)c(OC)c1 | 99.3% (inactive) | 87.4% (inactive) | 89.5% (inactive) | 102% (inactive) | 91.2% (inactive) | 87.6% (inactive) | 90.9% (inactive) | 92.9% (inactive) | 96% (inactive) | 113% (inactive)
CC(C)C(C)(C)c1ccc(O)cc1 | 105% (inactive) | 102% (inactive) | 97.8% (inactive) | – | 102% (inactive) | 93.1% (inactive) | 99.9% (inactive) | 101% (inactive) | 98.4% (inactive) | 105% (inactive)
ClCCOCCOc1ccc(C2CCCCC2)cc1 | 105% (inactive) | 106% (inactive) | 98.2% (inactive) | 98.4% (inactive) | 89.7% (inactive) | 101% (inactive) | 98.8% (inactive) | 98.6% (inactive) | 107% (inactive) | 102% (inactive)
NC(=O)NCCCC(N)C(=O)O (stereo not drawn) | 109% (inactive) | 101% (inactive) | 104% (inactive) | 92.1% (inactive) | 96.2% (inactive) | 95.5% (inactive) | 113% (inactive) | 102% (inactive) | 67.6% (inactive) | 99% (inactive)
N#CC(C#N)N=Nc1ccc(Cl)cc1 | 15.1% (inactive) | 24.7% (inactive) | 72% (inactive) | 94.2% (inactive) | 88.7% (inactive) | 54.7% (inactive) | 79.6% (inactive) | – | 53.5% (inactive) | 42.2% (inactive)
CC[C@H](CC[C@@H](C)[C@H]1CC[C@H]2[C@@H]3CC=C4C[C@@H](O)CC[C@]4(C)[C@H]3CC[C@]12C)C(C)C | 80.9% (inactive) and 102% (inactive) | 101% (inactive) and 109% (inactive) | 81.3% (inactive) and 101% (inactive) | 99.5% (inactive) and 98.1% (inactive) | 90.3% (inactive) and 104% (inactive) | 106% (inactive) and 98.2% (inactive) | 95.2% (inactive) and 105% (inactive) | 96% (inactive) and 101% (inactive) | 92.6% (inactive) and 101% (inactive) | 99.9% (inactive) and 103% (inactive)
O=CN1CCCCC1 | 106% (inactive) | 108% (inactive) | 94.3% (inactive) | 107% (inactive) | 110% (inactive) | 106% (inactive) | 100% (inactive) | – | 96.6% (inactive) | 110% (inactive)
CC(=O)OC(C)C(=O)NCC(C)O (stereo not drawn) | 100% (inactive) | 110% (inactive) | 93.2% (inactive) | 110% (inactive) | – | 96.6% (inactive) | – | 122% (inactive) | 101% (inactive) | 105% (inactive)
c1ccc2c(c1)OC1OC2Oc2ccccc21 | 98.1% (inactive) | 95.6% (inactive) | 90% (inactive) | 97.6% (inactive) | 102% (inactive) | 91.6% (inactive) | 103% (inactive) | 92.5% (inactive) | 91.1% (inactive) | 103% (inactive)
O=c1[nH]cnc2c1ncn2C1OC(CO)C(O)C1O (stereo not drawn) | 135% (inactive) and 124% (inactive) and 110% (inactive) | 116% (inactive) and 109% (inactive) | 115% (inactive) and 99.9% (inactive) and 98.8% (inactive) | 99.5% (inactive) and 106% (inactive) and 93.5% (inactive) | 108% (inactive) and 110% (inactive) and 102% (inactive) | 89.3% (inactive) and 81.6% (inactive) and 98.8% (inactive) | 106% (inactive) and 109% (inactive) and 107% (inactive) | 96.1% (inactive) and 106% (inactive) and 98.6% (inactive) | 101% (inactive) and 103% (inactive) and 91.7% (inactive) | 113% (inactive) and 116% (inactive) and 118% (inactive)
Cc1cc2ccccc2cn1 | 104% (inactive) and 105% (inactive) | 109% (inactive) and 102% (inactive) | 92.9% (inactive) and 83.1% (inactive) | 95.3% (inactive) and 97.7% (inactive) | 99.4% (inactive) and 103% (inactive) | 95.3% (inactive) and 96% (inactive) | 101% (inactive) and 109% (inactive) | 92.5% (inactive) and 95.2% (inactive) | 102% (inactive) and 99.7% (inactive) | 109% (inactive) and 200% (inactive)
O=C1OC(C(O)C(O)CO)C(O)=C1O (stereo not drawn) | 99.8% (inactive) and 100% (inactive) | 102% (inactive) and 96.4% (inactive) | 100% (inactive) and 90.4% (inactive) | 100% (inactive) and 98.4% (inactive) | 104% (inactive) and 92.5% (inactive) | 93.2% (inactive) and 85.3% (inactive) | 97.2% (inactive) and 106% (inactive) | 103% (inactive) and 99.8% (inactive) | 104% (inactive) and 99.2% (inactive) | 118% (inactive) and 107% (inactive)
C/C(=C\c1ccccc1)c1ccccn1 | 103% (inactive) | 113% (inactive) | 89.1% (inactive) | 92.1% (inactive) | 107% (inactive) | 98.7% (inactive) | 103% (inactive) | – | 112% (inactive) | 107% (inactive)
Nc1ncnc2c1ncn2C1OC(COP(=O)(O)O)C(O)C1O (stereo not drawn) | 109% (inactive) | 114% (inactive) | 93.1% (inactive) | 103% (inactive) | 112% (inactive) | 101% (inactive) | 117% (inactive) | 104% (inactive) | 108% (inactive) | 119% (inactive)
